Data: PMC11062922 (Nature Chemical Biology, 2023)
Read-outs that look alike come from different tables or passages of the source.

Assays:
Set-up in all cases: species or system human, MV4-11 + K-562 + COLO205 + SK-N-BE2 + OVCAR-8
[1] = test system: AURKB; conditions: read-out: apparent Kd, n = 1
[2] = test system: DDR1; conditions: read-out: apparent Kd, n = 1
[3] = test system: DDR2; conditions: read-out: apparent Kd, n = 1
[4] = test system: EPHA7; conditions: read-out: apparent Kd; compound concentrations:100 nM and 1000 nM (sheet 'Samples'); n = 1
[5] = test system: EPHB6; conditions: read-out: apparent Kd, n = 1
[6] = test system: FLT3; conditions: read-out: apparent Kd, n = 1
[7] = test system: FLT4; conditions: read-out: apparent Kd, n = 1
[8] = test system: JAK2; conditions: read-out: apparent Kd; compound concentrations:100 nM and 1000 nM (sheet 'Samples'); n = 1
[9] = test system: RET; conditions: read-out: apparent Kd, n = 1
[10] = test system: AURKA; conditions: read-out: apparent Kd; compound concentrations: 100 nM and 1000 nM (sheet 'Samples'), CATDS: 4.2728158523190798E-2; n = 1
[11] = test system: BUB1; conditions: read-out: apparent Kd; compound concentrations: 100 nM and 1000 nM (sheet 'Samples'), CATDS: 4.7022132934679002E-2; n = 1
[12] = test system: CSNK1D; conditions: read-out: apparent Kd; compound concentrations: 100 nM and 1000 nM (sheet 'Samples'), CATDS: 5.89125677268394E-2; n = 1
[13] = test system: CSNK1E; conditions: read-out: apparent Kd; compound concentrations: 100 nM and 1000 nM (sheet 'Samples'), CATDS: 4.0450014161249097E-2; n = 1
[14] = test system: GAK; conditions: read-out: apparent Kd, n = 1
[15] = test system: LIMK2; conditions: read-out: apparent Kd; compound concentrations: 100 nM and 1000 nM (sheet 'Samples'), CATDS: 3.6080783188173302E-2; n = 1
[16] = test system: NQO2; conditions: read-out: apparent Kd; compound concentrations: 100 nM and 1000 nM (sheet 'Samples'), CATDS: 0.178299559019577; n = 1
[17] = test system: PDGFRB; conditions: read-out: apparent Kd; compound concentrations: 100 nM and 1000 nM (sheet 'Samples'), CATDS: 5.3358090976632598E-2; n = 1
[18] = test system: RIPK2; conditions: read-out: apparent Kd, n = 1
[19] = test system: RIPK3; conditions: read-out: apparent Kd; compound concentrations: 100 nM and 1000 nM (sheet 'Samples'), CATDS: 3.2567224991893698E-2; n = 1
[20] = test system: SIK2; conditions: read-out: apparent Kd; compound concentrations: 100 nM and 1000 nM (sheet 'Samples'), CATDS: 4.1786415024185397E-2; n = 1
[21] = test system: TGFBR1; conditions: read-out: apparent Kd; compound concentrations: 100 nM and 1000 nM (sheet 'Samples'), CATDS: 3.3015845196466199E-2; n = 1
[22] = test system: TGFBR2; conditions: read-out: apparent Kd; compound concentrations: 100 nM and 1000 nM (sheet 'Samples'), CATDS: 3.2296969977490597E-2; n = 1
[23] = test system: TNK1; conditions: read-out: apparent Kd; compound concentrations: 100 nM and 1000 nM (sheet 'Samples'), CATDS: 4.85220574572469E-2; n = 1
[24] = test system: CDC42; conditions: read-out: apparent Kd; compound concentrations: 100 nM and 1000 nM (sheet 'Samples'), CATDS: 1; n = 1
[25] = test system: CAMK2B; conditions: read-out: apparent Kd; compound concentrations:100 nM and 1000 nM (sheet 'Samples'); n = 1
[26] = test system: CDC7; conditions: read-out: apparent Kd; compound concentrations:100 nM and 1000 nM (sheet 'Samples'); n = 1
[27] = test system: FN3K; conditions: read-out: apparent Kd; compound concentrations:100 nM and 1000 nM (sheet 'Samples'); n = 1
[28] = test system: ICK; conditions: read-out: apparent Kd; compound concentrations:100 nM and 1000 nM (sheet 'Samples'); n = 1
[29] = test system: MAPK10; conditions: read-out: apparent Kd; compound concentrations:100 nM and 1000 nM (sheet 'Samples'); n = 1
[30] = compound concentrations:100 nM and 1000 nM (sheet 'Samples')

For `Nc1ncnc2occ(-c3ccc(NC(=O)Nc4cc(C(F)(F)F)ccc4F)cc3)c12` [GW770249A_KCGS], the potency estimated from few doses [1, 30] was 1400 nM, the potency estimated from few doses [2, 30] was 122 nM and the potency estimated from few doses [3, 30] was 529 nM. For the same molecule, the potency estimated from few doses [4] was 1760 nM, the potency estimated from few doses [5, 30] was 1000 nM and the potency estimated from few doses [6, 30] was 215 nM. For the same molecule, the potency estimated from few doses [7, 30] was 114 nM, the potency estimated from few doses [8] was 871 nM and the potency estimated from few doses [9, 30] was 17.1 nM.
Molecule `CCCCc1nn2ncccc2c1-c1ccnc(Nc2ccc(N3CCN(C)CC3)cc2)n1` [GW684941X] has a potency estimated from few doses [10] of 853 nM, a potency estimated from few doses ([1]; compound concentrations: 100 nM and 1000 nM (sheet 'Samples'), CATDS: 4.3580096723042298E-2) of 809 nM and a potency estimated from few doses [11] of 667 nM. The potency estimated from few doses [12] was 400 nM, the potency estimated from few doses [13] was 993 nM and the potency estimated from few doses ([2]; compound concentrations: 100 nM and 1000 nM (sheet 'Samples'), CATDS: 6.5674707070784599E-2) was 320 nM. The potency estimated from few doses ([3]; compound concentrations: 100 nM and 1000 nM (sheet 'Samples'), CATDS: 3.7339921381228602E-2) was 1270 nM, the potency estimated from few doses ([5]; compound concentrations: 100 nM and 1000 nM (sheet 'Samples'), CATDS: 3.6673450698806898E-2) was 1340 nM and the potency estimated from few doses ([6]; compound concentrations: 100 nM and 1000 nM (sheet 'Samples'), CATDS: 0.27087793421716799) was 32.5 nM. The potency estimated from few doses ([7]; compound concentrations: 100 nM and 1000 nM (sheet 'Samples'), CATDS: 4.30316479834668E-2) was 837 nM, the potency estimated from few doses ([14]; compound concentrations: 100 nM and 1000 nM (sheet 'Samples'), CATDS: 7.8479207153445404E-2) was 227 nM and the potency estimated from few doses [15] was 1420 nM. The potency estimated from few doses [16] was 58.6 nM, the potency estimated from few doses [17] was 496 nM and the potency estimated from few doses ([9]; compound concentrations: 100 nM and 1000 nM (sheet 'Samples'), CATDS: 0.111645797001171) was 122 nM. For the same molecule, the potency estimated from few doses ([18]; compound concentrations: 100 nM and 1000 nM (sheet 'Samples'), CATDS: 3.9651452900350902E-2) was 1050 nM, the potency estimated from few doses [19] was 2080 nM and the potency estimated from few doses [20] was 906 nM. For the same molecule, the potency estimated from few doses [21] was 1970 nM, the potency estimated from few doses [22] was 2150 nM and the potency estimated from few doses [23] was 618 nM.
With `COC(=O)c1cccc(NC(=O)NCCNc2ccnc(Nc3ccc(F)cc3)n2)c1` [GSK1379883A] the potency estimated from few doses [24] was 1560 nM.
Molecule `COc1cc2ncnc(Nc3cccc(Br)c3)c2cc1OC.Cl` [GI230329A] has a potency estimated from few doses [25] of 405 nM, a potency estimated from few doses [26] of 2060 nM and a potency estimated from few doses [27] of 2150 nM. It also gave a potency estimated from few doses [14, 30] of 319 nM, a potency estimated from few doses [28] of 1370 nM and a potency estimated from few doses [29] of 956 nM. The potency estimated from few doses [18, 30] was 1140 nM.
